Inconclusive results are not listed. Entries that show only a call come without a potency. Active and inactive are the calls of the source. Unless noted, the call rests on the fitted dose curve.
What was measured:
[1] = Nuclear factor erythroid 2-related factor 2/antioxidant responsive element (Nrf2/ARE) small molecule agonists: qHTS cell viability counter screen in human keratinocytes (AID 1919968; active means well fitted curve in the direction sought with a large enough effect in the repeat runs; an effect the other way counts as inactive or inconclusive; further: nearly all actives have a fitted effect of over 55% in size)
Summary of the method: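 In human HaCaT keratinocytes stably expressing an ARE-driven luciferase, compound exposure lasted 23 h at 37 C under 5% CO2. Viable cells are quantified with a protease-based fluorogenic reagent (CellTiter-Fluor) read 1 h after addition.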

[2] = Nuclear factor erythroid 2-related factor 2/antioxidant responsive element (Nrf2/ARE) small molecule agonists: luciferase reporter gene qHTS assay in human keratinocytes (AID 1919969); further: nearly all actives have a fitted effect of over 35% in size; further: potency means the concentration at half of the fitted maximal effect
[3] = target: Gonadotropin-releasing hormone receptor (Homo sapiens) (UniProt P30968); experiment: Human gonadotropin-releasing hormone receptor (GnRHR) small molecule agonists, calcium flux assay in GnRHR-HEK293 cells (AID 1920063); further: nearly all actives have a fitted effect of over 35% in size
Summary of the method: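 Intracellular calcium rise is the read-out: engineered human GnRHR HEK293 cells, dye-loaded, are exposed to DMSO-dissolved compounds and fluorescence at Ex/Em 480/540 is tracked for 3 min.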

[4] = target: KiSS-1 receptor (Homo sapiens) (UniProt Q969F8); experiment: Human kisspeptin (KISS1R) small molecule agonists, calcium flux assay in KISS1R-HEK293 cells (AID 1920064; active means well fitted curve in the direction sought with a large enough effect in the repeat runs; an effect the other way counts as inactive or inconclusive)
Summary of the method: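 Concentration-response testing used 15 concentrations in triplicate on human KISS1R-expressing HEK293 cells. Calcium-dependent fluorescence (Ex/Em 480/540) was followed kinetically for 3 min after compound transfer.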

[5] = G protein-coupled receptor (GPCR) small molecule agonists, calcium flux assay: HEK293 wild type cell line counter screen (AID 1920065)
Summary of the method: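 Fluorescence intensity signals activation. After overnight (18 h) culture and a 1 h calcium dye load at 37 C, compounds are added by pin tool and the plate read at 480/540 nm for 3 min in 1 s steps.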

[6] = p53 small molecule agonists, cell-based qHTS assay with human liver microsomes (AID 1963577);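 further: p53 response element beta-lactamase reporter cells with liver microsomes plus NADPH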
Summary of the method: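 In this qHTS, p53 response-element beta-lactamase cells receive test compound together with a microsome/NADPH activating system (0.5 mg/mL final each) and are incubated 16 h at 37 C before LiveBLAzer fluorescence detection.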

[7] = p53 small molecule agonists, cell-based qHTS assay with rat liver microsomes (AID 1963578)
Summary of the method: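 Agonist mode in p53RE-bla reporter cells, with compounds co-incubated 16 h at 37 C alongside 0.5 mg/mL rat liver microsomes and 0.5 mg/mL NADPH (final), followed by a 2 h LiveBLAzer detection step.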

[8] = p53 small molecule agonists, cell-based qHTS assay with human liver microsomes: qHTS cell viability counter screen (AID 1963579); further: nearly all actives have a fitted effect of over 45% in size
Summary of the method: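 Metabolically activated exposure: compounds, human liver microsomes and NADPH (0.5 mg/mL final apiece) were added to p53RE-bla cells seeded 5 h earlier, left 16 h at 37 C, and then assessed for viability by CellTiter-Glo luminescence.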

[9] = p53 small molecule agonists, cell-based qHTS assay with rat liver microsomes: qHTS cell viability counter screen (AID 1963580); further: nearly all actives have a fitted effect of over 45% in size
Summary of the method: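 Counter screen for cytotoxicity under metabolic activation: rat liver microsomes and NADPH, 0.5 mg/mL final each, added with compounds to p53RE-bla HCT-116 cells; 16 h at 37 C, then ATP luminescence read.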

[10] = p53 small molecule agonists, cell-based qHTS assay: qHTS cell viability counter screen (AID 1963581); further: nearly all actives have a fitted effect of over 45% in size
Summary of the method: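 Luminescence from CellTiter-Glo, reflecting ATP content, serves as the cytotoxicity measure; it is taken after the 2 h reporter substrate step in HCT-116 p53RE-bla cells dosed for 16 h at 37 C.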

[11] = p53 small molecule agonists, cell-based qHTS assay (AID 1963582; active means well fitted activation curve with a large enough effect in the signal ratio in the repeat runs, not every such curve was filed as active; the % refers to the signal ratio)
Summary of the method: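 After plating, p53RE-bla cells sat 5 h in the incubator; compounds or DMSO vehicle were pinned in; a 16 h incubation at 37 C followed; FRET substrate was added and, 2 h later at RT, fluorescence was measured.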

[12] = target: 5-hydroxytryptamine receptor 2A (Homo sapiens) (UniProt P28223); experiment: 5-hydroxytryptamine receptor 2A (HTR2A) small molecule antagonists, cell-based qHTS assay (AID 1963586); further: nearly all actives have a fitted effect of over 45% in size; further: potency means the concentration at half of the fitted maximal effect
Summary of the method: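 CHO cells stably expressing human HTR2A were plated for 18 h at 37 C, then loaded with calcium dye for 1 h. Compounds were preincubated 5 min at room temperature before DOI (4 nM solution) was added. Kinetic fluorescence was read for 3 min.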

[13] = target: 5-hydroxytryptamine receptor 2A (Homo sapiens) (UniProt P28223); experiment: 5-hydroxytryptamine receptor 2A (HTR2A) small molecule agonists, cell-based qHTS assay (AID 1963587); further: nearly all actives have a fitted effect of over 30% in size
Summary of the method: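 HTR2A-CHO cells, plated 18 h at 37 C/5% CO2, dye-loaded 1 h at 37 C; compounds in DMSO added by pin tool (agonist mode). Intracellular calcium flux read as kinetic fluorescence on FDSS over 2 min at 1 s intervals.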

[14] = target: Muscarinic acetylcholine receptor M1 (Homo sapiens) (UniProt P11229); experiment: Cholinergic receptor muscarinic 1 (CHRM1) small molecule agonists, cell-based qHTS assay (AID 1963589); further: nearly all actives have a fitted effect of over 35% in size
Summary of the method: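 Fluorescent calcium dye reports M1 activation in stably transfected CHO cells. Compounds, 15 concentrations, added after 1 h dye loading at 37 C; kinetic reading at 1 sec intervals.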

[15] = cAMP Responsive Elements (CRE) small molecule agonists, cell-based qHTS assay (AID 1963590)
Summary of the method: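 Compound exposure lasted 3 h at 37 C/5% CO2 in CRE-bla HEK 293T cells grown in assay medium with 10% dialyzed FBS and 25 mM HEPES. Reporter signal came from LiveBLAzer B/G FRET substrate, 2 h, room temperature.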

[16] = cAMP Responsive Elements (CRE) small molecule antagonists, cell-based qHTS assay (AID 1963591; active means well fitted inhibition curve with a large enough effect in the signal ratio in the repeat runs, not every such curve was filed as active; the % refers to the signal ratio)
Summary of the method: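 Stimulation used NKH477 at a final 0.25 uM for 3 h in compound-treated CRE-bla HEK293T cells, seeded 18 h beforehand. Reporter activity was measured with LiveBLAzer B/G FRET substrate after 2 h at room temperature.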

[17] = target: Beta-2 adrenergic receptor (Homo sapiens) (UniProt P07550); experiment: Adrenergic beta2 receptor (ADRB2) small molecule antagonists, cell-based qHTS assay (AID 1963592); further: series mostly up to about 92 µM; nearly all actives have a fitted effect of over 50% in size
Summary of the method: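 Assay format: CHO-ADRB2 cells, 18-20hr seeding at 37C/5% CO2, then compound plus 1nM isoproterenol agonist mix for 0.5hr RT. Homogeneous time-resolved fluorescence cAMP detection after 1hr, expressed as 665/615 nm ratio.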

[18] = target: D(2) dopamine receptor (Homo sapiens) (UniProt P14416); experiment: Dopamine D2 receptor (DRD2) small molecule agonists, cell-based qHTS assay (AID 1963594); further: nearly all actives have a fitted effect of over 35% in size
Summary of the method: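 HEK293 cells stably expressing DRD2 were cultured 24 h at 37 C, then given Ro20-1724 (0.1 mM final) and compounds for 10 min at room temperature. NKH477 (200nM) was then added for 30 min. cAMP was read by HTRF.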

[19] = target: D(2) dopamine receptor (Homo sapiens) (UniProt P14416); experiment: Dopamine D2 receptor (DRD2) small molecule antagonists, cell-based qHTS assay (AID 1963595; active means well fitted inhibition curve with a large enough effect in the signal ratio in the repeat runs, with a control signal flat; the % refers to the signal ratio)
Summary of the method: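 Antagonism was scored as restored cAMP in HEK293-DRD2 cells. These cells were stimulated with 200 nM NKH477 and 12 nM quinpirole for 30 min at room temperature, in the presence of 0.1 mM Ro20-1724.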

[20] = target: Muscarinic acetylcholine receptor M1 (Homo sapiens) (UniProt P11229); experiment: Cholinergic receptor muscarinic 1 (CHRM1) small molecule antagonists, cell-based qHTS assay (AID 1963588); further: nearly all actives have a fitted effect of over 40% in size
Summary of the method: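 Compounds were tested at 15 concentrations in three independent runs. Dye-loaded CHRM1-CHO cells were exposed 5 min at room temperature before stimulation by acetylcholine added at 50nM. Intracellular calcium was read kinetically on FDSS for 3 min.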

5-hydroxytryptamine receptor 2A (Homo sapiens), sequence (P28223 whole entry, looked up): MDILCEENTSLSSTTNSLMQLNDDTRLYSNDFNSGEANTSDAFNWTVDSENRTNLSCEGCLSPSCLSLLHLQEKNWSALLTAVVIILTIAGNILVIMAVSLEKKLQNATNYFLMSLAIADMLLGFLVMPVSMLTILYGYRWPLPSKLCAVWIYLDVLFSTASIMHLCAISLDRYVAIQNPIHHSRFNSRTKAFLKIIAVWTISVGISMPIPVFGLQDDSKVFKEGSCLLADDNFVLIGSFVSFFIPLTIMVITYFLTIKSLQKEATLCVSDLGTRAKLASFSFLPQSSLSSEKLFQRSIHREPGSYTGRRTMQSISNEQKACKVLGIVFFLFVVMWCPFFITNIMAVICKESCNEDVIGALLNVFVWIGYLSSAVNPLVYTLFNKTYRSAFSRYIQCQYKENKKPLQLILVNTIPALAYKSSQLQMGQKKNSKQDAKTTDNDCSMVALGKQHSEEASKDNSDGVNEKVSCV
KiSS-1 receptor (Homo sapiens), sequence (Q969F8 whole entry, looked up): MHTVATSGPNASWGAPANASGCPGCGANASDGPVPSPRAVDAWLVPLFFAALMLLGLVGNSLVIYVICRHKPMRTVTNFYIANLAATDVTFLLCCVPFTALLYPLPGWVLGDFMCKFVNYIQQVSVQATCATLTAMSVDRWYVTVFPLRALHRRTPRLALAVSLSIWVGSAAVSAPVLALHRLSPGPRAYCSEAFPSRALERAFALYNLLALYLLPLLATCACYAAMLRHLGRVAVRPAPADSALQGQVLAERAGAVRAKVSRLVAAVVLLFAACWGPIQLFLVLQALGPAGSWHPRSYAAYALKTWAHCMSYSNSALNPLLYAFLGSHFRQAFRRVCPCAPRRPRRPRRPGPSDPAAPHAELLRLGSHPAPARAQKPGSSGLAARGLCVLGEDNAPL
Muscarinic acetylcholine receptor M1 (Homo sapiens), sequence (P11229 whole entry, looked up): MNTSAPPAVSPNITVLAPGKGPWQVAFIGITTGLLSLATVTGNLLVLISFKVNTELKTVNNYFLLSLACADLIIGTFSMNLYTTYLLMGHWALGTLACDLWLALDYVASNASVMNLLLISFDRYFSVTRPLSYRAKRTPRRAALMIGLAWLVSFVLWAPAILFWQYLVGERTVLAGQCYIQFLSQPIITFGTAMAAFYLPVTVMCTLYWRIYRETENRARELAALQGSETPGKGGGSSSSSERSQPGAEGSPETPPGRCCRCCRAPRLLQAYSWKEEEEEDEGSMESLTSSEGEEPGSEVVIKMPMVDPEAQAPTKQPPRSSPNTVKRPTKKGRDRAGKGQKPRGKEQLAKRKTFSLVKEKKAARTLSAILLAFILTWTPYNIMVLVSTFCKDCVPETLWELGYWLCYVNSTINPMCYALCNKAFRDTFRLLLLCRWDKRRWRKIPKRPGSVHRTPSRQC
D(2) dopamine receptor (Homo sapiens), sequence (P14416 whole entry, looked up): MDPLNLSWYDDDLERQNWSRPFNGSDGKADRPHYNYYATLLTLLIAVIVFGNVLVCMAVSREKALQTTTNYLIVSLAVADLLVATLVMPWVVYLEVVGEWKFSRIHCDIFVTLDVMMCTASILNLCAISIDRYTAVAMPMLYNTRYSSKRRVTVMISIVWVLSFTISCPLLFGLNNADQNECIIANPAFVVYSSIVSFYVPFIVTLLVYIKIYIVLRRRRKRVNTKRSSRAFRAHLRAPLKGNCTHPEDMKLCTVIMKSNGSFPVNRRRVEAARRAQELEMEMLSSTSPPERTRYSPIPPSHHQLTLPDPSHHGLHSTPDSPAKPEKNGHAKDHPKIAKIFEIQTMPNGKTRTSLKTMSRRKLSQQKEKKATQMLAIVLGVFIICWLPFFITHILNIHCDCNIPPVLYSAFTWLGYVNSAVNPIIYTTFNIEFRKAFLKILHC
Beta-2 adrenergic receptor (Homo sapiens), sequence (P07550 whole entry, looked up): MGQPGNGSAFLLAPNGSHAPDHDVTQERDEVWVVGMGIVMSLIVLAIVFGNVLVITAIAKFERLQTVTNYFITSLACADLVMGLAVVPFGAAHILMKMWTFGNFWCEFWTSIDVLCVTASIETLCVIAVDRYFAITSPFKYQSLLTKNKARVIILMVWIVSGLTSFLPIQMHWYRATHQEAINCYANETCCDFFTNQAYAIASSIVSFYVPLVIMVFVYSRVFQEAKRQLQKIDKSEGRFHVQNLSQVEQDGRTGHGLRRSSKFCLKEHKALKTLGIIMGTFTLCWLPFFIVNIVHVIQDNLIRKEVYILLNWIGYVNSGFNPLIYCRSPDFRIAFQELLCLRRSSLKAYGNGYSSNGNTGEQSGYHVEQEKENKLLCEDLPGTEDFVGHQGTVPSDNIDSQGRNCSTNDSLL
Gonadotropin-releasing hormone receptor (Homo sapiens), sequence (P30968 whole entry, looked up): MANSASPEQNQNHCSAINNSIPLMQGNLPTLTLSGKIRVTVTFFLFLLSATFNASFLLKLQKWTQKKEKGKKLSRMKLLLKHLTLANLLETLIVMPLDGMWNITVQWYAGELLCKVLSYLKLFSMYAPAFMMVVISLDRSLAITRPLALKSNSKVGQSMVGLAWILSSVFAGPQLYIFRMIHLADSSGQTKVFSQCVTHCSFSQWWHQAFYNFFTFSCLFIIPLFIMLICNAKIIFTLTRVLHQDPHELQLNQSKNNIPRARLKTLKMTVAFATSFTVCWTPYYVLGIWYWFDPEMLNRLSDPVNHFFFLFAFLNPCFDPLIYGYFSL

COc1cc(N)c(Cl)cc1C(=O)NC1CN2CCC1CC2 (stereo not drawn)
Potency [1]: inactive | Potency [2]: inactive | Potency [3]: inactive | Potency [4]: inactive | Potency [5]: inactive | Potency [6]: inactive | Potency [7]: inactive | Potency [8]: inactive | Potency [9]: inactive | Potency [10]: inactive | Potency [11]: inactive | Potency [12]: 5.79 µM (active) | Potency [13]: inactive | Potency [14]: inactive | Potency [15]: inactive | Potency [16]: inactive | Potency [17]: inactive | Potency [18]: inactive | Potency [19]: inactive

CCOC(=O)c1ccccc1C(=O)OCC
Potency [1]: inactive | Potency [2]: inactive | Potency [3]: inactive | Potency [4]: inactive | Potency [5]: inactive | Potency [6]: inactive | Potency [7]: inactive | Potency [8]: inactive | Potency [9]: inactive | Potency [10]: inactive | Potency [11]: inactive | Potency [12]: inactive | Potency [20]: inactive | Potency [14]: inactive | Potency [15]: inactive | Potency [16]: inactive | Potency [17]: inactive | Potency [18]: inactive | Potency [19]: inactive

CCc1cccc(C)c1N(C(=O)CCl)C(C)COC (stereo not drawn)
Potency [1]: inactive | Potency [2]: 57.6 µM (active) | Potency [3]: inactive | Potency [4]: inactive | Potency [5]: inactive | Potency [6]: inactive | Potency [7]: inactive | Potency [8]: inactive | Potency [9]: inactive | Potency [10]: inactive | Potency [11]: inactive | Potency [12]: inactive | Potency [13]: inactive | Potency [14]: inactive | Potency [16]: inactive | Potency [17]: inactive | Potency [18]: inactive

COc1ccccc1OC
Potency [1]: inactive | Potency [2]: inactive | Potency [3]: inactive | Potency [4]: inactive | Potency [5]: inactive | Potency [6]: inactive | Potency [7]: inactive | Potency [8]: inactive | Potency [9]: inactive | Potency [10]: inactive | Potency [11]: inactive | Potency [12]: inactive | Potency [13]: inactive | Potency [14]: inactive | Potency [15]: inactive | Potency [16]: inactive | Potency [17]: inactive | Potency [18]: inactive

N#Cc1ccncc1
Potency [1]: inactive | Potency [2]: inactive | Potency [3]: inactive | Potency [4]: inactive | Potency [5]: inactive | Potency [6]: inactive | Potency [7]: inactive | Potency [8]: inactive | Potency [9]: inactive | Potency [10]: inactive | Potency [11]: inactive | Potency [12]: inactive | Potency [13]: inactive | Potency [14]: inactive | Potency [15]: inactive | Potency [16]: inactive | Potency [17]: inactive | Potency [19]: inactive

CCN(CC)c1ccccc1
Potency [1]: inactive | Potency [2]: inactive | Potency [3]: inactive | Potency [4]: inactive | Potency [5]: inactive | Potency [6]: inactive | Potency [7]: inactive | Potency [8]: inactive | Potency [9]: inactive | Potency [10]: inactive | Potency [11]: inactive | Potency [12]: inactive | Potency [20]: inactive | Potency [14]: inactive | Potency [15]: inactive | Potency [16]: inactive | Potency [17]: inactive | Potency [18]: inactive | Potency [19]: inactive

CCC(=O)O[C@@H]1C=C2CCC3C(CCC4(C)C3CC[C@@H]4OC(=O)CC)C2CC1 (stereo partly drawn)
Potency [1]: inactive | Potency [2]: inactive | Potency [3]: inactive | Potency [4]: inactive | Potency [5]: inactive | Potency [6]: inactive | Potency [7]: inactive | Potency [8]: inactive | Potency [9]: inactive | Potency [10]: inactive | Potency [11]: inactive | Potency [12]: inactive | Potency [13]: inactive | Potency [14]: inactive | Potency [16]: inactive | Potency [17]: inactive | Potency [18]: inactive | Potency [19]: inactive

Source: PubChem BioAssay (Tox21)
